Assay results from PubChem BioAssay (NCATS).
Inconclusive results are not listed. Values without a mark were called inactive. Calls follow the shape of the dose curve; as a rule, active = well fitted activation curve with a large enough effect; inconclusive = small, poorly fitted or top-dose-only effect; inactive = no such curve, though single readings can be large or run the other way.

Assay: qHTS for Activators of Parkin Expression: LOPAC Validation Assay (FLuc Reporter) (AID 720573;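 also: 0% = DMSO and 100% = positive control compounds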)
Conditions: Cell line, PRKN promoter firefly luciferase reporter; series mostly up to 46.1 µM; activation: at the top concentration
Text: Parkin is an E3 ubiquitin ligase localized in the cytosol of cells expressed in many tissues, including brain, skeletal muscle, heart and liver tissues. One hour after stress induction by mitochondrial uncouplers (which mimic mitochondria damage by decreasing the mitochondrial inner membrane electrochemical gradient that is used to produce ATP), Parkin translocates from the cytosol to mitochondria in many cultured cell types, including neurons and HeLa cells. Administration of other mitochondrial poisons, such as Paraquat and azide in cells lacking mitochondrial DNA (mtDNA), induces Parkin translocation to mitochondria. […] It was proposed that Parkin (together with Pink1) mediates a mitochondrial quality control pathway to maintain organelle population fidelity by removing damaged mitochondria. Understanding the normal physiologic role of Parkin (and Pink1) may uncover novel treatment strategies for sporadic Parkinson's disease patients with mutation in these genes.
A cell based qHTS in 1536 well format was developed assess modulation of Parkin expression using a neuronal cell line that stably expresses a stably expresses a luminescent coincidence reporter (FLuc and NLuc reporters) behind the Parkin promoter. The LOPAC library is used to validate the assay for quantitative high-throughput screening. The data herein reports the signal from the FLuc reporter. An increase in this signal = activation of Parkin expression. For this assay , a positive control normalized signal increase corresponding to a high quality qHTS curve class in both luminescent channels is the desired outcome for this assay.
NIH Chemical Genomics Center [NCGC]
NIH Molecular Libraries Probe Centers Network [MLPCN]
Assay Submitter (PI): Richard Youle, National Institute of Neurological Disorders and Strokes (NINDS), NIH
[1] Narendra, D., et al., Parkin is recruited selectively to impaired mitochondria and promotes their autophagy. J Cell Biol, 2008. 183(5): p. 795-803.
[2] Suen, D.F., et al., Parkin overexpression selects against a deleterious mtDNA mutation in heteroplasmic cybrid cells. Proc Natl Acad Sci U S A, 2010. […] 11835-40.
[3] Cheng K, Inglese J. A coincedence reporter-gene system for high-throughput screening. Nat Methods. 2012: 9(10);937
Five microliters (1,500 cells/well) of the Parkin coincidence reporter cells were seeded to 1536 well assay plates (Greiner Catalog # 789173-F) and incubated at 37 C, 5% CO2 for 24 hours. Compounds (23 nL) were pinned using the Kalypsys robotic system equipped with 1536 pin head adaptor in 7-point dose response. The assay plates were incubated for additional 24 hr at 37 C, 5% CO2 followed by a volume reduction in each well to 2 uL using an automated plate washer/aspirator. Following the volume reduction,2 uL of FLuc detection reagent and plates were incubated for 10 minutes at room temperature. The FLuc luminescence signal was obtained using the PerkinElmer ViewLux plate imager and then 2 uL of NanoLuc detection reagent was added to the plates. After another 10 minute incubation, NanoLuc signal was obtained using the PerkinElmer ViewLux plate imager as before. Data from each channel was normalized to DMSO (neutral control) and the positive control compounds (100%).

Row | SMILES | activation [%]
1 | c1ccc2nc(C3=NCCN3)ccc2c1 | 0.263
2 | CCSC(=N)N | -2.85
3 | C[C@]12C=CC(=O)C=C1CC[C@@H]1C2=CC[C@]2(C)[C@@H](C(=O)CN3CCN(c4cc(N5CCCC5)nc(N5CCCC5)n4)CC3)CC[C@@H]12 | -4.86
4 | CC1=C(C(=O)O)N2C(=O)[C@@H](NC(=O)C(N)C3=CCC=CC3)[C@H]2SC1 (stereo not given in full) | -2.43
5 | CCCCCCCCCCC(C)(C)C(=O)Nc1c(OC)cc(OC)cc1OC | -9.64
6 | COc1ccccc1N1CCN(CCN(C(=O)c2ccc(F)cc2)c2ccccn2)CC1 | -6.7
7 | COc1ccc(-c2ccc(N)[n+](CCCC(=O)O)n2)cc1 | -8.16
8 | NC(N)=NC(N)=Nc1ccccc1 | 3.65
9 | C=CCn1c(=O)c2c(nc(-c3ccc(S(=O)(=O)O)cc3)n2C)n(C)c1=O | 6.2
10 | COC(=O)C(C)(N)Cc1ccc(O)cc1 (stereo not given) | 4.04
11 | CC(=O)C(C)=O | -2.52
12 | c1ccc2c(c1)CC(N1CCN(c3cccc4c3OCCO4)CC1)C2 | -8.75
13 | O=C1NC(=O)c2cc(Nc3ccccc3)c(Nc3ccccc3)cc21 | -18.2
14 | NCCCCN=C(N)N | -2.98
15 | COc1ccc(C(=O)NCc2cccnc2)cc1C(=O)NCc1cccnc1 | -9.68
16 | COc1ccccc1N1CCN(CCCCN2C(=O)c3ccccc3C2=O)CC1 | 11.8
17 | CC[C@@H]1Cc2cc(O)ccc2C2=C1c1ccc(O)cc1C[C@H]2CC | -33
18 | N[C@@H](CCC(=O)N[C@H](CSN=O)C(=O)NCC(=O)O)C(=O)O | -3
19 | COc1cc2c(CCNC(C)=O)c[nH]c2cc1O | -14
20 | CCCCCCN(CCCCCC)C(=O)Cc1c(-c2ccc(F)cc2)[nH]c2ccccc12 | -14.5

Row | SMILES | activation [%]
21 | N#C/C(=C\c1ccc(O)c(O)c1)C(=O)NCCc1ccccc1 | 15.9
22 | CCCn1c(=O)c2c(ncn2C)n(CCC)c1=O | 1.83
23 | N#C/C(=C\c1ccc(O)c(O)c1)C(=O)NCCCNC(=O)/C(C#N)=C/c1ccc(O)c(O)c1 | 5.02
24 | CN1CCN(c2nc3cc(C(F)(F)F)ccc3n3cccc23)CC1 | -13
25 | COCc1nc2c([nH]1)c(=O)n(C)c(=O)n2CC(C)C | -2.82
26 | Cc1ccc([N+](=O)[O-])cc1S(=O)(=O)N(C)C | -7.45
27 | NCCCNCCCCNCCCN | -5.17
28 | Nc1nc2ccc(Cl)cc2c2nc(-c3ccco3)nn12 | -0.633
29 | CN1CC(O)C(O)C(O)C1CO (stereo not given) | -1.06
30 | Cn1cc(C(=O)OCC2CCN(CCNS(C)(=O)=O)CC2)c2ccccc21 | -7.84
31 | CCCC[C@@]1(C2CCCC2)Cc2cc(OCC(=O)O)c(Cl)c(Cl)c2C1=O | -10.3
32 | C/C(=C\c1ccc(C(=O)O)cc1)c1ccc2c(c1)C(C)(C)CCC2(C)C | 23.2
33 | COc1cc(C(O)C(=O)O)ccc1O (stereo not given) | -6.79
34 | O=c1onc2n1-c1cc(Br)ccc1OC2 | -6.69
35 | O=c1cc(-c2ccccc2)[nH]c2nc(Cl)ccc12 | -6.87
36 | CC(C)Cn1c(=O)n(C)c(=O)c2[nH]cnc21 | -0.315
37 | O=C(O)c1cc2cc(F)ccc2[nH]1 | -8.17
38 | NC(N)=[N+]1CCc2ccccc2C1 | -13
39 | CC(N)=O | -10.2
40 | NC(=O)CNCCC(c1ccccc1)c1ccccc1 | -2.23
